From PubChem BioAssay (NCATS)

Assay: qHTS profiling of the MIPE4 collection as inhibitors of Plasmodium falciparum (3D7) proliferation (AID 743344);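 note: scaled between DMSO vehicle wells and 0.29 µM artemisinin as full inhibition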
Conditions: P. falciparum 3D7 in erythrocytes, SYBR Green DNA fluorescence, 72 h; at 28.5 µM unless noted
Source text: Plasmodium falciparum is a virulent malarial parasite that kills 1-2 million people worldwide each year. Transmitted by mosquitoes, the sporozoite form of the parasite enters the blood stream to infect hepatocytes, where they become merozoites that infect red blood cells (erythrocytes). Within erythrocytes, merozoites begin a […] cycle of growth and division, after which the parasite is released to infect new red blood cells. Gametocytes, which form within erythrocytes as well, circulate in the bloodstream and are ingested by the mosquito, thereby completing the life cycle. To profile malarial isolates for differential chemical responses and to identify inhibitors of malarial growth, an assay that measures P. falciparum growth and replication within erythrocytes was employed. This assay uses a DNA binding fluorescent dye (SYBR Green) to detect parasite DNA following cell lysis. Because mature erythrocytes lack DNA, only Plasmodium-derived DNA is detected.
The SYBR Green viability assay was adapted from a method described previously (Plouffe et al., 2008). For screening 3 ul culture medium was dispensed into 1536 well black clear bottom plates (Aurora Biotechnologies) using a Multidrop Combi (Thermo Fisher Scientific Inc.), 23 nL compounds in DMSO were added by a pin tool (Kalypsys), and 5 ul of erythrocytes infected with P. falciparum (0.3% parasitemia, 2.5% hematocrit final concentration) were added. The plates were incubated at 37 C in a humidified incubator in 5% CO2 for 72 h, and 2 ul lysis buffer (20 mM Tris HCl, 10 mM EDTA, 0.16% saponin, 1.6% triton X, 10X SYBR Green I supplied as 10,000X […] by Invitrogen) was added to each well. The plates were mixed for 25 sec with gentle shaking and incubated overnight at room temperature in the dark. The following morning, fluorescence intensity at 485(14) nm excitation and 535(25) nm emission wavelengths was measured on an EnVision (Perkin Elmer) plate reader. Plate reads were normalized relative to the control inhibitor (0.29 uM artemisinin) and vehicle (DMSO) wells present on each plate and then corrected by an algorithm using vehicle-only control plates at the beginning and end of the compound plate stack.

In order of falling parasite growth, % of DMSO control:
1. Cc1n[nH]c(C)c1Cc1sc2c(c1C(=O)N1C[C@H](O)CO1)c(=O)n(C)c(=O)n2CC(C)C  161%
2. CCOc1ccc(Cc2cc([C@@H]3O[C@H](CO)[C@@H](O)[C@H](O)[C@@H]3O)ccc2Cl)cc1  136%
3. NC(=O)c1cnccn1  97.3%
4. Nc1nc2c(ncn2COCCO)c(=O)[nH]1  96.7%
5. CC(=O)Oc1ccccc1C(=O)O  93.6%
6. O=C1CCC(N2C(=O)c3ccccc3C2=O)C(=O)N1 (stereo not given)  93.4%
7. NC(=O)C1CCCc2c1[nH]c1ccc(Cl)cc21 (stereo not given)  92%
8. CCCCNc1cc(C(=O)O)cc(S(N)(=O)=O)c1Oc1ccccc1  87.9%
9. Nc1nccc(-c2ccc3noc(-c4ccc(Cl)cc4)c3c2)n1  85.1%
10. C1COC(NC(C2CC2)C2CC2)=N1  72.7%
11. CC1(C)SCCN(S(=O)(=O)c2ccc(OCC#CCO)cc2)[C@@H]1C(=O)NO  65.2%
12. COc1ccc2nc(S(=O)Cc3ncc(C)c(OC)c3C)[nH]c2c1 (stereo not given)  61.2%
13. Nc1nc2[nH]cc(CCc3ccc(C(=O)N[C@@H](CCC(=O)O)C(=O)O)cc3)c2c(=O)[nH]1  55.6%
14. CC1(C)CNc2cc(NC(=O)c3cccnc3NCc3ccncc3)ccc21  53.8%
15. Cc1[nH]c(=O)c(C#N)cc1-c1ccc2nccn2c1  50.3%
16. CCn1cc(C(=O)O)c(=O)c2cc(F)c(N3CCNC(C)C3)c(F)c21 (stereo not given)  49.1%
17. CCN(c1ccccc1)c1cc(NC)[n+](C)c(C)n1  47.7%
18. Cc1cccc(-c2nn(C(=S)Nc3ccccc3)cc2-c2ccnc3ccccc23)n1  40.4%
19. COc1ccc(COc2cc3oc(=O)c4cc(C(C)O)ccc4c3cc2OC)cc1 (stereo not given)  39.5%
20. OC(CCN1CCCCC1)(c1ccccc1)C1CC2C=CC1C2 (stereo not given)  38.1%
21. Cc1ccc(-n2nc(C(C)(C)C)cc2NC(=O)Nc2ccc(OCCN3CCOCC3)c3ccccc23)cc1  29.4%
22. NC(=O)c1ccc(-c2nc(-c3ccc4c(c3)OCCO4)c(-c3ccccn3)[nH]2)cc1  25.9%
23. O=C(c1cc(Cc2n[nH]c(=O)c3ccccc23)ccc1F)N1CCN(C(=O)C2CC2)CC1  23.5%
24. CC(=O)NC(C)c1ccc(Oc2ccc(OC(C)C)cc2)cc1 (stereo not given)  23.1%
25. CC(C)(N)C(=O)N[C@H](COCc1ccccc1)C(=O)N1CCC2(CC1)CN(S(C)(=O)=O)c1ccccc12  22.8%
26. COc1cc2nccc(Oc3ccc(NC(=O)NC4CC4)c(Cl)c3)c2cc1C(N)=O  17.7%
27. O=c1ncn2nc(Sc3ccc(F)cc3F)ccc2c1-c1c(Cl)cccc1Cl  17.6%
28. COc1ccc(C2=N[C@H](c3ccc(Cl)cc3)[C@H](c3ccc(Cl)cc3)N2C(=O)N2CCNC(=O)C2)c(OC(C)C)c1  17.5%
29. Cc1oncc1C(=O)Nc1ccc(C(F)(F)F)cc1  13.7%
30. Cc1c(CN2CCN(C(=O)C(C)C)CC2)sc2c(N3CCOCC3)nc(-c3cnc(N)nc3)nc12  12.5%
31. CCOC(=O)N[C@@H]1CC[C@@H]2[C@@H](C1)C[C@H]1C(=O)O[C@H](C)[C@H]1[C@@H]2C=Cc1ccc(-c2cccc(F)c2)cn1  7.63%
32. CCC(C)(C)C(=O)O[C@H]1C[C@@H](C)C=C2C=C[C@H](C)[C@H](CC[C@@H]3C[C@@H](O)CC(=O)O3)[C@H]21  6.94%
33. Cc1cc(Nc2nc(N[C@@H](C)c3ncc(F)cn3)ncc2Cl)n[nH]1  6.82%
34. COc1ccc(-c2ccc3c(N4CCOC[C@H]4C)nc(N4CCOC[C@H]4C)nc3n2)cc1CO  6.01%
35. COc1cc2c(cc1OC)CN(CCc1ccc(NC(=O)c3cccc4c(=O)c5cccc(OC)c5[nH]c34)cc1)CC2  5.92%
36. CCn1c(-c2nonc2N)nc2c(C#CC(C)(C)O)ncc(OC[C@H]3CCCNC3)c21  5.72%
37. CN([C@@H](Cc1ccc(OS(=O)(=O)c2cccc3cnccc23)cc1)C(=O)N1CCN(c2ccccc2)CC1)S(=O)(=O)c1cccc2cnccc12  5.27%
38. O=C1[C@H](Cc2ccc(O)cc2)N2C(=O)CCN(C(=O)NCc3ccccc3)[C@H]2CN1Cc1cccc2ccccc12  5.06%
39. CCc1cc(Nc2nccc(-c3c(-c4ccc(OC)c(C(=O)Nc5c(F)cccc5F)c4)nc4ccccn34)n2)c(OC)cc1N1CCC(N2CCN(S(C)(=O)=O)CC2)CC1  4.93%

In the case of `Oc1cccc(-c2nc(N3CCOCC3)c3oc4ncccc4c3n2)c1`, the parasite growth, % of DMSO control is reported as 6.68% [at 57.5 µM].
